“And” between values parts separate entries of the source, which are not always exact repeats. Identical values can stand only once. Among all 360,000 compounds or so, about 17,000 (4.7%) were called active. About 5% were inconclusive and are not listed. The sample as a whole holds a higher share of actives than the screen did. A number with no mark means an inactive call. Cut-off read from the data, not from the text of the source: active = activity change below about -50%; inconclusive = mostly about -30% to -49%; inactive = weaker than that.
Assay: qHTS for Inhibitors of Inflammasome Signaling: IL-1-beta AlphaLISA Primary Screen
Settings: THP-1 LPS/ATP IL-1B secretion, 16 h; at 57.5 µM, stronger effect = lower value
Outline: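 Secreted IL-1B measured by AlphaLISA bead assay after 16 h compound exposure of THP-1 cells; compounds (final up to 57.5 uM) added 1 h before LPS (250 ng/mL) and ATP (1.25 mM) stimulation; lower signal means less secretion.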
% is set by controls: 0 for no effect and ±100 for the full control effect.

| Compound | activity change |
| --- | --- |
| O=S(=O)(Cc1ccc(Cl)cc1Cl)c1ccc(Cl)cc1 | -1.43% |
| CC1=NN(c2cccc(Cl)c2)C(=O)C12CC(C)=C(C)CS2 (stereo not given) | -78.4% (active) |
| O=S(=O)(Nc1cc(Cl)ccc1N1CCOCC1)c1ccccc1Cl | -27.8% |
| CCN(/N=C/c1ccc(N(C)C)cc1)c1nc2ccccc2[nH]1 | -29.3% |
| COc1ccc(Cl)cc1NC(=O)CN(C)C(=O)c1cc2ccccc2cc1OC | 5.95% |
| O=C(c1c(Cl)cccc1Cl)N1CCN(c2cccc3[nH]ccc23)CC1 | -73.5% (active) |
| CCc1nc2c(OCc3cccc(OC)c3)cccn2c1N(C)C(=O)C(C)C | 51.9% |
| CC(=O)N(Cc1cc(=O)[nH]c2ccccc12)c1ccc(C)cc1C | 1.3% |
| COc1ccc(N=C2C=CC(=O)O2)cc1 | 4.16% |
| CCN(CC)C(=O)C1=C(C)N(Cc2ccc(F)cc2)C(=O)C(CC(=O)NC2CCCC2)C1 (stereo not given) | 3.15% |
| CCOC(=O)CC1C(=O)NCCN1c1nc2c(C)cccn2c(=O)c1/C=C1\SC(=S)N(C(C)CC)C1=O (stereo not given) | -79.5% (active) |
| O=C(O)c1ccc(F)c(S(=O)(=O)Nc2ccccc2)c1 | 0% |
| CN(CCc1ccccc1)C(=O)c1cccc(NC(=O)Cc2cccc(NC(=O)C3CCCN(C(=O)CCc4ccccc4)C3)c2)c1 (stereo not given) | -21.4% |
| CC1(C2CC2)NC(=O)N(CC(=O)N2CCN(c3ccccc3F)CC2)C1=O (stereo not given) | -14.2% |
| NC(=O)C1CCN(C(=O)CC2C(=O)NCCN2Cc2cccc(Oc3ccccc3)c2)CC1 (stereo not given) | -6.56% |
| CCc1c(C)sc(NC(=O)c2cccs2)c1C(N)=O | -92.1% (active) |
| S=C(NCCCc1ccccc1)Nc1ccc(Br)cc1 | -85.8% (active) |
| Cc1ccc(NC(=O)Cn2sc3ccccc3c2=O)cc1 | -108% (active) |
| Cc1ccc(O)c(CNc2nc3ccccc3n2C)c1 | -11.8% |
| CC(C)c1nccn1S(=O)(=O)c1cc([N+](=O)[O-])ccc1Cl | 0% |
| CC(C=Cc1ccccc1)=NNS(=O)(=O)c1ccc([N+](=O)[O-])cc1 | -3.19% |
| O=C(COC(=O)c1ccc([N+](=O)[O-])cc1Cl)NC(=O)c1ccccc1 | 0.699% |
| CCN(CC)CCNC(=O)c1ccc(NS(=O)(=O)c2ccc3c(c2)OCCO3)cc1 | -6.92% |
| COc1ccc(C2=Nc3ccccc3NC(=O)C2N(C(=O)c2cc3ccccc3[nH]2)c2ccccc2)cc1 (stereo not given) | 16.6% |
| O=C(c1ccc(=O)[nH]c1)N(Cc1ccco1)C1(C(=O)NC2CCCCC2)CCCCC1 | -5.54% |
| COC(=O)CNS(=O)(=O)c1ccc(OC)cc1 | -22.2% |
| CCOC(=O)C1=C(O)/C(=C/c2cc(C)n(-c3ccccc3)c2C)N=C1C | -9.27% |
| O=[N+]([O-])c1cccc(/C=N/Nc2ncc(Br)cn2)c1 | -8.3% |

| Compound | activity change |
| --- | --- |
| COc1cc(OC)cc(-c2nc3ccccc3c(=O)n2NC(=O)c2cccnc2Cl)c1 | -0.823% |
| CCC(C(=O)NCc1cccnc1)n1nc(C)c2sc3ccccc3c2c1=O (stereo not given) | -16.1% |
| COc1ccc(-c2ccc3c(c2)[C@@H]2C[C@H](N(C)S(=O)(=O)c4ccccc4)[C@H]([C@H](C)O)C(=O)N2CC3)cc1 | -14.6% |
| CC(OC(=O)CCC(=O)c1ccccc1)C(=O)Nc1ccc(F)cc1 (stereo not given) | 9.85% |
| CN(C)CCNC(=O)c1ccc(-c2cn3c(-c4ccc(Oc5ccccc5)cc4)cnc3cn2)cc1 | -66.3% (active) |
| O=C(Nc1ccccc1)Oc1cccc2cccnc12 | -91.6% (active) |
| O=C(C1=C[C@H](c2coc3ccccc3c2=O)C[C@H](OCc2ccc(CO)cc2)O1)N1CCOCC1 | -3.08% |
| C[C@]12C=CC(=O)C=C1CC[C@@H]1[C@@H]2C(=O)C[C@@]2(C)[C@H]1CC[C@]2(O)C(=O)CO | -14.3% and -7.83% |
| O=C(Nc1ccc(OC(F)(F)F)cc1)c1ccc2c(c1)no[n+]2[O-] | -96.1% (active) |
| Cc1[nH]c(C)c(S(=O)(=O)N2CCC(C)CC2)c1C(=O)N1CCCC1 | -16.2% |
| CC1CCN(C(=O)COC(=O)c2cc(S(=O)(=O)N3CCOCC3)ccc2Cl)CC1 | 11% |
| Cc1cc(C)nc(NC(=O)c2cccc([N+](=O)[O-])c2)c1 | -4.03% |
| CCNC(=S)Nc1ccc2c(c1)c(=O)n(C)n2Cc1ccc(Cl)cc1 | -17.7% |
| O=C(c1ccc(Cn2cc([N+](=O)[O-])cn2)o1)N1CCCC1 | 13.7% |
| CC(=O)Nc1ccc(C(=O)N(C2=NC(C)CS2)c2ccc(Cl)cc2)cc1 (stereo not given) | inactive |
| O=C(NCc1nnc(SCC(=O)N2CCCCCC2)o1)c1ccc(F)cc1 | 22.8% |
| O=S1(=O)CC(N2CCN(CCO)CC2)CN1C1CCCC1 (stereo not given) | -8.55% |
| CCn1c2ccccc2c2cc(NC(=O)C/C(C)=N/NC(=O)c3ccccc3N)ccc21 | 25.4% |
| Cc1ccc(CC(=O)Nc2ccc(OC(F)F)c(Cl)c2)cc1C | 2.16% |
| CC(OC(=O)C1CC(=O)N(Cc2ccccc2)C1)C(=O)Nc1ccccc1[N+](=O)[O-] (stereo not given) | 16.6% |
| CCn1ccnc1CN(C)C(=O)c1cc(COc2ccc(Cl)cc2OC)on1 | -11% |
| COc1ccc(CN(C)C(=O)c2cc(-c3ccc(C)cc3C)nc3ccccc23)c(OC)c1OC | -84.9% (active) |
| COc1ccc(CC(N)c2csc(NC(=O)Nc3ccc(C(C)C)cc3)n2)cc1 (stereo not given) | -108% (active) |
| Cc1cccc(-n2c(=O)c3c(C)c(C)sc3n(CC(N)=O)c2=O)c1 | 16.6% |
| Cc1ccc(C2Nc3ccccc3C(=O)N2CCN2CCNC2=O)cc1 (stereo not given) | 10.9% |
| Cc1oc(C)c(C(=O)NCCCC(=O)O)c1C(=O)NCCCC(=O)O | 18.8% |
| CC(=O)OCC(=O)C1(O)CCC2C3CC(C)C4=CC(=O)CCC4(C)C3C(O)CC21C (stereo not given) | -59.6% (active) |
